Rows were chosen to be rich in hits. Some 10% of all compounds tested hit in one or more screens of this group.
GPT2 inh = blocks human glutamate pyruvate transaminase 2; Recombinant GPT2, coupled pyruvate oxidase/HRP Amplex Red fluorescence; Potency, µM (series often up to 57.7 µM), usual class: inhibitors; 100,000 tested, 0.25% active; further: nearly all actives have a fitted effect of over 60% in size
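Fluorescence of coupled pyruvate oxidase/HRP/Amplex Red system (50uM Amplex, 30 min, dark) reports pyruvate formed by GPT2. Enzyme reaction: 10ng/uL GPT2, 2mM L-alanine, 250uM a-KG, 30 min room temperature, pH 7.5; 50uM AOA control.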
Luciferase inh = blocks purified firefly luciferase enzyme activity. P08659. purified P. pyralis luciferase, luminescence, biochemical. Potency, µM (titrated, usually from 115 µM), hits mostly inhibitors. 76,000 tested, 2.5% active. AID 1347043; further: nearly all actives have a fitted effect of over 65% in size
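FLuc 10nM, D-luciferin 10uM, ATP 10uM, Mg acetate 10mM, Tris acetate pH 7.5, Tween/BSA; cpd qHTS; enzyme added last; CCD luminescence.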
hNpr1 antagonist = blocks ANP-stimulated signaling of human Npr1 receptor; 76,000 tested, 1.6% active; Potency, µM (series often up to 46.3 µM), usual class: inhibitors; P16066; HEK293 hNpr1 GloSensor cGMP, ANP-stimulated luminescence; calls by dose curve; further: nearly all actives have a fitted effect of over 60% in size
Target sequence (P16066 whole entry, looked up): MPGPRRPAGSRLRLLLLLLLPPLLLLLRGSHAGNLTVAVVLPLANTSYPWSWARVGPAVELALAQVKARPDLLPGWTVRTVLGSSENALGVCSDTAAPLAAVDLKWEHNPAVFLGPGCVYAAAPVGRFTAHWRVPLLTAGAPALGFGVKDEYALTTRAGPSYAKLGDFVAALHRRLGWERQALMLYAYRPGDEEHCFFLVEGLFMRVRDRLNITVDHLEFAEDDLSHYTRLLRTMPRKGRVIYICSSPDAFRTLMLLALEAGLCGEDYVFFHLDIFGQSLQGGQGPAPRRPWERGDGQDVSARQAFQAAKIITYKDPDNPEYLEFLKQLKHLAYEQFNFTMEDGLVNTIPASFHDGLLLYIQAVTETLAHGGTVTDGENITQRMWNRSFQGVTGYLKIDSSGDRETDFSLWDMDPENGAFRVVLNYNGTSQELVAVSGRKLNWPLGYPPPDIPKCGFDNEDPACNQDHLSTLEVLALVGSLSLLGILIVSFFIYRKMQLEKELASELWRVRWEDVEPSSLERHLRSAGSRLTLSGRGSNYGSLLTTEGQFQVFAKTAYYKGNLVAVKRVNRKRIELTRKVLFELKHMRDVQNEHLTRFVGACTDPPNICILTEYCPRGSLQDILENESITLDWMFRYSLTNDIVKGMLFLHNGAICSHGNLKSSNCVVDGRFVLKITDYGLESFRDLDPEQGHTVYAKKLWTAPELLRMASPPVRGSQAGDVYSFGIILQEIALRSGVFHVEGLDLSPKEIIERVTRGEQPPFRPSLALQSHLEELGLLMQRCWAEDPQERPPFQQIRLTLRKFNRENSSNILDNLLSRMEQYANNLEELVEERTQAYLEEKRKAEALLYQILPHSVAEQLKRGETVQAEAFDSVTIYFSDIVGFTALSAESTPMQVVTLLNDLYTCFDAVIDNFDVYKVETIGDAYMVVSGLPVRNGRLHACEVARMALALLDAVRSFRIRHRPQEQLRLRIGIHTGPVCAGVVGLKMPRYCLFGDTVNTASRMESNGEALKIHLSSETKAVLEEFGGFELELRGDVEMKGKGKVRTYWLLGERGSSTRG
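Compound pre-incubated 30 min at room temperature on GloSensor-loaded HEK293 cells stably carrying hNpr1 and the pGS-40F cGMP biosensor. Stimulation uses hNppA at 0.1 nM final; luminescence is taken at baseline and 20 min post-agonist.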
HEK cytotox = kills HEK 293 cells; HEK 293 viability, ATP luminescence (CellTiter-Glo), 48-72 h; Potency, µM (titrated, usually from 115 µM), actives largely listed as inhibitors; AID 1345083; 94,000 tested, 6.6% active; further: nearly all actives have a fitted effect of over 60% in size
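HEK 293 seeded at 250 cells/well receive compound via pintool. After 48 or 72 hr at 37 degree Celsius, 5% CO2 and 95% humidity, CellTiter-Glo is dispensed and luminescence read following 10 min at room temperature.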
NIH3T3 tox = NIH 3T3 cell cytotoxicity. NIH 3T3 viability, CellTiter-Glo ATP luminescence, 48-72 h. Potency, µM (doses to about 96.7 µM), most hits filed as inhibitors. 94,000 tested, 4.3% active; further: nearly all actives have a fitted effect of over 55% in size
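Cytotoxicity was measured by CellTiter-Glo ATP luminescence after 48 or 72 h compound exposure at 37 °C. Mouse NIH 3T3 fibroblasts were seeded at 400 cells/well and dosed by 23 nL pin transfer.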
Of the large screens only hits and unclear results are named; the others gave an inactive call. Unless noted, the call rests on the fitted dose curve; in most records, active means well fitted curve in the direction sought with a large enough effect; inconclusive means small, poorly fitted or top-dose-only effect, or another doubt; inactive means no such curve, though single readings can be large; an effect the other way counts as inactive or inconclusive.

O=C(NCc1ccco1)C1CN(S(=O)(=O)c2ccccc2)CC12CCCCC2 (centres undefined)	HEK cytotox inconclusive
CC(C)NC(=O)c1ccnc(-c2nnc3ccc(Nc4ccccc4)nn23)c1	HEK cytotox inconclusive, NIH3T3 tox inconclusive
CC#CCn1cc2c3c(cccc31)[C@H](CC(C)C)N[C@H](C(=O)N1CCN(CCOC)CC1)C2	HEK cytotox inconclusive, NIH3T3 tox inconclusive
CCc1nc2c(c(-c3ccc(Cl)cc3)n1)CN(Cc1ccsc1)CC2	HEK cytotox inconclusive, NIH3T3 tox inconclusive
Cc1ccccc1C1(O)CCN(C(=O)c2ccc(C#CC(C)(C)O)o2)C1 (centres undefined)	HEK cytotox inconclusive, NIH3T3 tox 35.5µM
COc1cccc(C(=O)N2CCCCCC2c2nnc(-c3ccccc3)o2)c1 (centres undefined)	HEK cytotox inconclusive (no result: Luciferase inh, hNpr1 antagonist)
COCC(=O)NCCc1ncc(C)n1C1CCCCCC1	none (no result: Luciferase inh, hNpr1 antagonist)
CCCN1CCN(C(=O)c2c(C)oc3c2CN(Cc2cccc(F)c2)CC3)CC1	none
COc1ccc(C(=O)N2CCOCC3(CN(Cc4cc(F)ccc4F)C3)C2)cc1OC	HEK cytotox 112µM, NIH3T3 tox inconclusive
CC(NC(=O)C1CCN(C(=O)c2ncn3c2COC(c2ccc(Cl)cc2)C3)CC1)c1ccccc1 (centres undefined)	none
COc1ccc(CNC(=O)C[C@@H]2CCNC[C@@H]2Cc2cc(CC3CCCCC3)on2)cc1	GPT2 inh inconclusive, hNpr1 antagonist inconclusive, HEK cytotox 28µM, NIH3T3 tox 28µM
CC(=O)NC1CCCc2c1[nH]c1ccc(F)cc21 (centres undefined)	HEK cytotox inconclusive
COc1cccc(NC(=O)N2CC(c3nnc(-c4ccncc4)o3)C3(CCOCC3)C2)c1 (centres undefined)	none
CC(C)(C)CN1CCOC[C@H]1c1ncc(-c2ccc(C(F)(F)F)cc2)[nH]1	hNpr1 antagonist inconclusive, HEK cytotox 71µM, NIH3T3 tox 79µM
CC(=O)Nc1cccc(-c2nc(-c3c(C)noc3C)cc3cc(C)oc23)c1	GPT2 inh inconclusive, HEK cytotox 79.4µM, NIH3T3 tox 39.8µM
COc1ccc(Nc2ccnc(N3CCN([S+](=O)([O-])c4cccs4)CC3)n2)cc1	HEK cytotox inconclusive, NIH3T3 tox inconclusive (no result: Luciferase inh, hNpr1 antagonist)
O=C(NC1CCCC1)N1CCN(c2nccc(Nc3ccccc3Cl)n2)CC1	HEK cytotox 40µM, NIH3T3 tox inconclusive (no result: Luciferase inh, hNpr1 antagonist)
NCc1ccc(-c2ccc(OC(F)(F)F)cc2)cc1	HEK cytotox 25.1µM, NIH3T3 tox 25.1µM (no result: Luciferase inh, hNpr1 antagonist)
CN1CCC2(C1)CN(Cc1ccccc1)c1ccc(C(=O)NC3CCC3)cc12 (centres undefined)	HEK cytotox inconclusive, NIH3T3 tox 79µM
CCCCN(C)C(=O)c1csc(N2CCN(c3ccccc3)CC2)n1	hNpr1 antagonist inconclusive, HEK cytotox 35µM, NIH3T3 tox inconclusive
Cc1ccc([S+](=O)([O-])NC2CCN(c3ccc4nnc(-c5ccccc5)n4n3)CC2)cc1	HEK cytotox 40µM, NIH3T3 tox inconclusive (no result: GPT2 inh, Luciferase inh, hNpr1 antagonist)
CC1(c2ccccc2)N(Cc2ccccc2F)C(=O)OC12CCN(Cc1cccnc1)CC2 (centres undefined)	HEK cytotox inconclusive, NIH3T3 tox inconclusive
Cc1ccc(C(=O)N2CCN(c3cc(-c4ccccc4)[nH]n3)CC2)cc1F	HEK cytotox inconclusive, NIH3T3 tox inconclusive
COc1ccc(-c2noc([C@@H]3C[C@H](NCc4ccc(N(C)C)cc4)CN3C)n2)cc1	Luciferase inh 63µM, HEK cytotox 35µM, NIH3T3 tox 50µM
COc1ccc(F)cc1-c1cccc(C(=O)NCCN[S+](C)(=O)[O-])c1	none (no result: Luciferase inh, hNpr1 antagonist)
O=C(Nc1ccc([C@@H](O)[C@H]2COCC(=O)N2Cc2ccc(F)cc2)cc1)c1ccccc1	HEK cytotox 100µM, NIH3T3 tox inconclusive
COc1ccccc1CC(=O)N1CCC2(CC1)N=C(c1ccc(Cl)cc1)NO2	hNpr1 antagonist inconclusive, HEK cytotox 45µM, NIH3T3 tox inconclusive
COc1ccc(C(=O)N2CCC3(CC2)COc2ccccc2CN3)cc1	HEK cytotox inconclusive
Cc1cccc(CN2CCNc3cnc(OCc4cccnc4)cc3C2)c1	hNpr1 antagonist inconclusive, HEK cytotox 100µM, NIH3T3 tox inconclusive
CCCS(=O)(=O)N1CCC(Oc2ccc(-c3noc(CC)n3)cc2)C1 (centres undefined)	HEK cytotox inconclusive
COc1ccccc1C(=O)N1CCC(CCOc2ccc(C)cc2)C1 (centres undefined)	hNpr1 antagonist inconclusive, HEK cytotox 39.8µM, NIH3T3 tox inconclusive
COc1cccc(NC(=O)N2CCOC(CN(CC(C)C)C(=O)c3cccc(OC)c3)C2)c1 (centres undefined)	HEK cytotox inconclusive
CN(Cc1ccc(-c2ccccc2)cc1)C(=O)c1ccccc1	Luciferase inh inconclusive, hNpr1 antagonist inconclusive, HEK cytotox inconclusive, NIH3T3 tox inconclusive

From PubChem BioAssay
